Calls of active or inactive are those of the source. Unless noted, how the calls were made is not given here.
Legend:
[1] = compounds binding Alexa647 anti-His antibody – biochemical, small-molecule microarray, 635 nm fluorescence, artefact control for SMM control protein annotation, primary screen (AID 1128); conditions: higher = more signal;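 further: score merges feature fluorescence with signal-to-noise for each printed compound spot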
[2] = tested on: Human papillomavirus type 1a E7 protein (residues 1-88); test: HPV1a E7 small-molecule binders, primary screen, biochemical, small-molecule microarray, residues 1-88, 635 nm (AID 1129); conditions: small-molecule microarray binding, fluorescence 635 nm; higher = more signal
[3] = target: Focal adhesion kinase 1 (Homo sapiens) (UniProt Q05397); test: PTK2 protein binding on printed compound slides – biochemical, small-molecule microarray, 635/667 nm fluorescence, BSA, DTT, primary screen (AID 1130); conditions: 635 nm fluorescence, higher = more signal;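 further: composite of spot emission at 667 nm and signal to noise over triplicate slides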
[4] = tested on: Fibrinogen (Alexa647-labelled); test: Alexa647-fibrinogen binding to printed small molecules – biochemical, small-molecule microarray, 635/667 nm fluorescence, artefact control for SMM control-protein annotation, profiling panel (AID 1131); conditions: fibrinogen-A647 binding fluorescence, higher = more signal;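 further: z-score merges 667 nm fluorescence with per-spot signal-to-noise over triplicate slides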
[5] = target: Follistatin (Homo sapiens) (UniProt P19883); test: FST protein binding to printed compounds – biochemical, small-molecule microarray, 635/667 nm fluorescence, primary screen (AID 1132); conditions: 635 nm fluorescence, higher = more signal
[6] = target: Fibroblast growth factor 2 (Homo sapiens) (UniProt P09038); test: basic fibroblast growth factor binding to printed compounds – biochemical, small-molecule microarray, 635/667 nm fluorescence, primary screen (AID 1133); conditions: FGF2, fluorescence 635/667, higher = more signal
[7] = JC-1 mitochondrial potential readout, lung cancer cells – cell-based, A549, JC-1 fluorescence, basal, 24 h, 100 nL, profiling panel (AID 1138); conditions: higher = more signal;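 further: A549 lung adenocarcinoma cells under basal conditions with no added stimulus; test concentration not given here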
[8] = tested on: Lefty1; test: Lefty1 protein binding to printed compounds – biochemical, small-molecule microarray, 635/667 nm fluorescence, primary screen (AID 1139); conditions: fluorescence 635/667, higher = more signal
[9] = tested on: wheat germ agglutinin (Triticum aestivum), Alexa647-labelled; test: Alexa647-WGA lectin binding to printed small molecules – biochemical, small-molecule microarray, 635/667 nm fluorescence, artefact control for SMM control-protein annotation, profiling panel (AID 1140); conditions: WGA-A647 binding, 635 nm fluorescence, higher = more signal;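 further: score merges 667 nm feature emission with signal to noise over triplicate slides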
[10] = target: Luciferin 4-monooxygenase (Photinus pyralis) (UniProt P08659); test: inhibition of purified Photinus pyralis luciferase – biochemical, luminescence, purified enzyme, 2006 set, primary screen (AID 1141); conditions: purified firefly luciferase, SteadyGlo luminescence, 30 min; higher = more signal, called active from +8 up or from −8 down;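 further: cell-free assay with purified firefly luciferase at 100 ng per well in PBS; test concentration not given here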
[11] = tested on: Wnt5a (protein binding on small-molecule microarray); test: small molecules binding Wnt5a protein – biophysical, small-molecule microarray, 635/667 nm fluorescence, primary screen (AID 1142); conditions: 635 nm fluorescence, higher = more signal;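 further: fluorescence read at 667 nm with signal to noise per printed feature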
[12] = ATP-based viability of Huh7 replicon cells – cell-based, CellTiter-Glo luminescence, basal, 48 h, cytotoxicity control for HCV replication inhibitor project, primary screen (AID 1143); conditions: higher = more signal, called active from +8 up or from −8 down;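 further: Huh7 hepatoma cells carrying a hepatitis C replication reporter with no stimulus; test concentration not given here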
[13] = Pseudomonas biofilm growth suppression – PAO1 strain, BacTiter-Glo luminescence, LB-PBS, primary screen (AID 1144); conditions: P. aeruginosa PAO1 biofilm, 12 h, higher = more signal
[14] = basal CRE-LacZ reporter activity in PC12 – cell-based, unstimulated, primary screen (AID 1145); conditions: no forskolin, luminescence, 4.5 h, higher = more signal, called active from +8 up or from −8 down
[15] = forskolin-driven CRE-LacZ activity in PC12 – cell-based, CRE-LacZ reporter, forskolin-stimulated, primary screen (AID 1146); conditions: luminescence, 4.5 h, higher = more signal, called active from +8 up or from −8 down;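 further: PC12 cells with 6xCRE LacZ reporter stimulated by forskolin 10 µM; beta-galactosidase reporter signal reflecting CREB driven transcription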
[16] = target: Streptavidin (Streptomyces avidinii) (UniProt P22629); test: compounds binding control protein streptavidin – biophysical, small-molecule microarray, 635/667 nm fluorescence, artefact control for SMM compound annotation, primary screen (AID 1147); conditions: higher = more signal;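 further: signal reflects streptavidin binding to arrayed compounds as a control protein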
[17] = probe aInhba binding on compound microarray – biochemical, small-molecule microarray, 635/667 nm fluorescence, primary screen (AID 1148); conditions: higher = more signal;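 further: score merges 667nm spot fluorescence with signal-to-noise for antibody binding to printed compounds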
[18] = target: Torsin-1A (Homo sapiens) (UniProt O14656); test: TOR1A wild-type binding on microarray – cell lysate, small-molecule microarray, lysate, 635/667 nm, primary screen (AID 1149); conditions: COS7 hTOR1A-WT lysate, 635 nm fluorescence, higher = more signal
[19] = target: Torsin-1A (Homo sapiens) (UniProt O14656); test: torsin A mutant lysate binding on microarrays – cell lysate, small-molecule microarray, COS7 lysate, 635/667 nm fluorescence, primary screen (AID 1150); conditions: COS7 hTOR1A mutant lysate, 635 nm fluorescence, higher = more signal;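 further: score pools 667 nm emission and signal to noise measuring lysate protein binding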
[20] = tested on: Sonic hedgehog protein (Shh); test: Sonic hedgehog microarray binding compounds – biochemical, small-molecule microarray, 635/667 nm fluorescence, primary screen (AID 1151); conditions: 635 nm fluorescence, higher = more signal;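 further: Shh protein binding to compounds spotted on small-molecule microarray slides; score combines spot fluorescence intensity with signal-to-noise across triplicate slides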

Sequence of Torsin-1A (Homo sapiens) (O14656 whole entry, looked up): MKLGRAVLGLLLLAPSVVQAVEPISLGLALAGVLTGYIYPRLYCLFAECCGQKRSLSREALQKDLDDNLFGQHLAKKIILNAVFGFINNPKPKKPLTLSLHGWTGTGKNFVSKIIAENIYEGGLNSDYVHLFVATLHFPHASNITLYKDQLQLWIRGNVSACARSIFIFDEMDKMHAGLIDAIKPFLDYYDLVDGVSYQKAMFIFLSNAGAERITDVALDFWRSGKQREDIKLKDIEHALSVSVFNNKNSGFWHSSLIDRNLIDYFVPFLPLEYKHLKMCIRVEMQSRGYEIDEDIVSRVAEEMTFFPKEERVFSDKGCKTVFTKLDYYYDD
Sequence of Luciferin 4-monooxygenase (Photinus pyralis) (P08659 whole entry, looked up): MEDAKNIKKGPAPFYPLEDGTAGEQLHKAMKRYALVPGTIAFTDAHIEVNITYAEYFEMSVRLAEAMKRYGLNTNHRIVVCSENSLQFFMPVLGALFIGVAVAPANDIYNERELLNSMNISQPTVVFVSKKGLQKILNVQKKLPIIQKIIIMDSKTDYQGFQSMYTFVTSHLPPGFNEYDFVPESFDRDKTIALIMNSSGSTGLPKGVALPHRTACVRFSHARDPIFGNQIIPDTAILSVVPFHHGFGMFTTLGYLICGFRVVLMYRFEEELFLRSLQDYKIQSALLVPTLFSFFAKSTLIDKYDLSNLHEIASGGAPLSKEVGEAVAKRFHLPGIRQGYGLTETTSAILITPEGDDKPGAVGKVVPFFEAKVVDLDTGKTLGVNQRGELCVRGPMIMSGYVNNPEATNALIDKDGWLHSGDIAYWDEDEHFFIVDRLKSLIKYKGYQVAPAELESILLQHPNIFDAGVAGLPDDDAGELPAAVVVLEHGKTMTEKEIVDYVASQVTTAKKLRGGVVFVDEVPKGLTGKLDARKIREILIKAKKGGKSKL
Sequence of Streptavidin (Streptomyces avidinii) (P22629 whole entry, looked up): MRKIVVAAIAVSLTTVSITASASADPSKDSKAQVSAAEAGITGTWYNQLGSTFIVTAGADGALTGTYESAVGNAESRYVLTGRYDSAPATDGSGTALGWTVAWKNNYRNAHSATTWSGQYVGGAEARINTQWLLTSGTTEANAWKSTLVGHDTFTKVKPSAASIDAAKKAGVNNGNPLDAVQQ
Sequence of Focal adhesion kinase 1 (Homo sapiens) (Q05397 whole entry, looked up): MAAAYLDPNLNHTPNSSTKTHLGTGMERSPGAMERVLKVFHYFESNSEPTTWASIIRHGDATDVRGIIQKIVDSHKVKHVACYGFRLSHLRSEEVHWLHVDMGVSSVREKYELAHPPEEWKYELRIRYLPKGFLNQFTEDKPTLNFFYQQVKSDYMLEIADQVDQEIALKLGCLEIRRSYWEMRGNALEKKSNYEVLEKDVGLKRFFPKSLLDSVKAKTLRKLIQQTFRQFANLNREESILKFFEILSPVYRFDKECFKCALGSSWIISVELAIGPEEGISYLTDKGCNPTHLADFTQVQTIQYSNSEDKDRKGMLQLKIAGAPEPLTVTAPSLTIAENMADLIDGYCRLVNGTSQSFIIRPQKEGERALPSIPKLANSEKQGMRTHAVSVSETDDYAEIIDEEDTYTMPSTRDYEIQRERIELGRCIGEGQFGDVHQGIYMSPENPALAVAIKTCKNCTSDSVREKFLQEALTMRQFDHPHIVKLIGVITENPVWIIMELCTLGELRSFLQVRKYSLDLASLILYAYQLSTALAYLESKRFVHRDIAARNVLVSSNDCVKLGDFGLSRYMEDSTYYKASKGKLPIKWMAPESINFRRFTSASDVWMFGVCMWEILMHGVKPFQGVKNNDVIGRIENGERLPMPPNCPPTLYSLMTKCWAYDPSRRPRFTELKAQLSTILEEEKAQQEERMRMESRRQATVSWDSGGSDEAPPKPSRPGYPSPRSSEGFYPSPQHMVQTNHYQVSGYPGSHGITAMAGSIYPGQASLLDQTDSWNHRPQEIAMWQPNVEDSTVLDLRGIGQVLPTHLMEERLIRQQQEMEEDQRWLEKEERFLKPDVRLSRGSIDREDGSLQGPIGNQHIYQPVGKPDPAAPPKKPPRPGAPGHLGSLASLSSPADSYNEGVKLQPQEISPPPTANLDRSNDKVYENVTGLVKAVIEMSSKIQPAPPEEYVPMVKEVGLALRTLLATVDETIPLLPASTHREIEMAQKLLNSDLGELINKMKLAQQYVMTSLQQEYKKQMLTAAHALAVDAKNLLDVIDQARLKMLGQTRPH
Sequence of Follistatin (Homo sapiens) (P19883 whole entry, looked up): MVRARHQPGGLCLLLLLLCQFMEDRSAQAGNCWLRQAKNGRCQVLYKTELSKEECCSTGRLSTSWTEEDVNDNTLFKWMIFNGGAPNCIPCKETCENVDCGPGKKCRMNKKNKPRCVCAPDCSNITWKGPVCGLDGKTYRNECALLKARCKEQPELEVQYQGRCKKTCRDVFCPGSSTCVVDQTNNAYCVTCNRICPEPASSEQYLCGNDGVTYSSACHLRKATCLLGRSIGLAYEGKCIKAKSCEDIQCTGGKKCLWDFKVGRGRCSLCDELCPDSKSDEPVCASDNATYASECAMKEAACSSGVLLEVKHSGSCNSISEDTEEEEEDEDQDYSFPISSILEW
Sequence of Fibroblast growth factor 2 (Homo sapiens) (P09038 whole entry, looked up): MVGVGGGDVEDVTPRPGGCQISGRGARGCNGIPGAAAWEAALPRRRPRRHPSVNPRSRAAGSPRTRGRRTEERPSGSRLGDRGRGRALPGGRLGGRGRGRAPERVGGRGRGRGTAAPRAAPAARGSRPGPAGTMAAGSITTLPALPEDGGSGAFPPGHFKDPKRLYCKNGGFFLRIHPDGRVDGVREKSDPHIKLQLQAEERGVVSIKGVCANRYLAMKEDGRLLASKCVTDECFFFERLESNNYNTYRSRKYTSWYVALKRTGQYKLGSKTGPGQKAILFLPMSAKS

Row | Compound | composite z-score [1] | composite z-score [2] | composite z-score [3] | composite z-score [4] | composite z-score [5] | composite z-score [6] | z-score [7] | composite z-score [8] | composite z-score [9] | z-score [10] | composite z-score [11] | z-score [12] | z-score [13] | z-score [14] | z-score [15] | composite z-score [16] | composite z-score [17] | composite z-score [18] | composite z-score [19] | composite z-score [20]
1 | CC(=O)OC[C@H]1O[C@H](CC=NOC[C@@H](O)COCc2ccco2)C=C[C@@H]1OC(C)=O | 0.526 | -0.193 | 0.0925 | -0.629 | 1.38 | 1.54 | 0.548 | 1.52 | -0.327 | 0.642 (inactive) | 0.364 | 0.0896 (inactive) | -0.196 (inactive) | -0.729 (inactive) | 0.25 (inactive) | -0.436 | -0.183 | 3.67 | 3.65 | 2.07
2 | CCOC(=O)[C@H](CC(C)C)NC(=O)CCC1CC(OC(=O)NCc2ccc3c(c2)OCO3)CC2(CCCC(COC(=O)NCCOc3ccccc3)O2)O1 (stereo not given in full) | 0.424 | 1.17 | 0.0776 | 1.01 | 0.829 | 0.846 | 0.574 | 1.61 | 0.598 | 0.547 (inactive) | 0.278 | -0.705 (inactive) | -0.393 (inactive) | 0.293 (inactive) | 0.179 (inactive) | 0.282 | -0.0719 | 0.314 | 0.387 | 1.87
3 | CC#CCOCCC=C1c2ccccc2[C@@H](OC)[C@@H]1C | 1.79 | -0.0931 | -0.0029 | 0.329 | 0.331 | 0.412 | -0.198 | 1.24 | 0.725 | -0.693 (inactive) | 0.179 | 0.447 (inactive) | -0.445 (inactive) | 1.42 (inactive) | -0.146 (inactive) | -0.534 | -0.122 | 0.147 | 0.481 | 0.584
4 | C=CCOCC1CN2[C@@H](CC[C@@H](C)[C@@H]2c2ccc(Br)cc2)C(=O)O1 (stereo not given in full) | 0.24 | -0.695 | -0.262 | -0.5 | 0.119 | 0.166 | 1.88 | 0.262 | -0.16 | -0.764 (inactive) | -0.234 | -0.0112 (inactive) | 1.1 (inactive) | 0.829 (inactive) | -0.0565 (inactive) | 0.0804 | -0.367 | 0.318 | 0.499 | 0.257
5 | O=C1[C@H]2[C@H]3[C@H](O)[C@H](O)CC(=NO[C@@H]4O[C@H](CO)[C@@H](O)[C@H](O)[C@H]4O)[C@H]3CC[C@H]2C(=O)N1C[C@@H]1CCCO1 | -0.0286 | -0.178 | -0.159 | 0.333 | -0.438 | 0.182 | -0.222 | 0.0013 | -0.442 | 0.569 (inactive) | 0.16 | 0.297 (inactive) | 0.261 (inactive) | -0.477 (inactive) | -0.105 (inactive) | 0.253 | -0.159 | 0.288 | 0.952 | -0.167

— PubChem BioAssay
